# Active and inactive are the calls of the source.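 The calls were made as follows, unless noted: active = inhibition above 20% together with a positive visual image hit; inconclusive = visual image hit but inhibition not above 20%; inactive = no visual image hit.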
# How the values were obtained:
# [1] = inhibitors of TNFa-induced NFkB p65 translocation, primary screen, imaging, HUVEC, MLSMR starter and 10KST1 sets (AID 438); details: HUVEC TNFa-induced p65 nuclear translocation; cell count: measured here: nuclei count (cytotoxicity indicator), at 2.08 µM; inhibition: at 2 µM, stronger effect = higher value, 0% TNFa-plus-vehicle, 100% no-TNFa wells;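 also: compound added about 3h40 before a 20 min TNFalpha stimulation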;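 as to inhibition: signal is the nuclear over cytoplasmic p65 intensity ratio per well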
# [2] = inhibitors of mutant huntingtin aggregation, primary screen, imaging, exon1htt(103Q)mCFP cells, high-content imaging (AID 483;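 active = visual image review flags a hit and inhibition of aggregation exceeds 20%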;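 also: compound exposure lasted 3 days before fixation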;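 as to nuclei count: percent of the per-plate median nuclei count of sample wells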); details: exon1htt(103Q)mCFP cell line, aggregate imaging, at 2 µM; inhibition of aggregation: stronger effect = higher value; nuclei count: measured here: cell count, toxicity
# [3] = inhibitors of E-selectin induction by TNFa, primary screen, imaging, HUVEC, immunofluorescence, MLSMR starter and 10KST1 sets (AID 487;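 active = visually confirmed hit in the image check and inhibition above 20%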;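 as to inhibition: signal is fraction of cell area covered by stained E-selectin grains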;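 as to nuclei count: 100% = median nuclei count of all wells on the same plate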); details: HUVEC TNFalpha-induced E-selectin immunofluorescence imaging, at 2 µM; inhibition: stronger effect = higher value; nuclei count: measured here: cell number, toxicity
# [4] = target: Voltage-gated potassium channel subunit beta-2 (Rattus norvegicus) (UniProt P62483); assay: KvBeta enzyme negative modulators, primary screen, biochemical, NADPH fluorescence (AID 622;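 active = fluorescence slope higher than the sample average by over 3 SD, cut at about -0.22 in these data, passing the limit was not always enough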;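 also: slope of raw intensity against log time taken from 70 to 1610 s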); details: recombinant KvBeta, 4-cyanobenzaldehyde reduction, at 10 µM, stronger effect = higher value
# Sequence of Voltage-gated potassium channel subunit beta-2 (Rattus norvegicus) (P62483 whole entry, looked up): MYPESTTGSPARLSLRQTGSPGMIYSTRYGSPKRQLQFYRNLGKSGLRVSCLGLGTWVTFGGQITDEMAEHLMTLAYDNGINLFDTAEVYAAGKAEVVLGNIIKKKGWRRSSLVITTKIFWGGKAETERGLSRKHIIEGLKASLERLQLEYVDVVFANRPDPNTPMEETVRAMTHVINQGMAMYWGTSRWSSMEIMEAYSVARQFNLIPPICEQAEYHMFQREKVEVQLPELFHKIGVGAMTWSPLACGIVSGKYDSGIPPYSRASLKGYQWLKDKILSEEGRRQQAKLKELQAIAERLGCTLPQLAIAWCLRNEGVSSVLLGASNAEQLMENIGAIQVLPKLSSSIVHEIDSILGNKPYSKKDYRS
# [5] = target: Voltage-gated potassium channel subunit beta-2 (Rattus norvegicus) (UniProt P62483); assay: KvBeta positive modulators, primary screen, biochemical, NADPH fluorescence (AID 623;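 active = NADPH fluorescence slope more negative than the mean of all samples by about 3 SD, 99.7% confidence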;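 also: fluorescence intensity change per second fitted from 20 to 320 s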); details: Recombinant KvBeta, NADPH fluorescence decrease slope, 10 min; at 10 µM; stronger effect = lower value
# [6] = target: Alpha-2C adrenergic receptor (Homo sapiens) (UniProt P18825); assay: modulators of alpha2C/GIRK thallium flux, primary screen, cell-based, HEK293 alpha2C/GIRK1/2 (AID 624;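 active = fluorescence slope after compound addition differing from the mean of all screened samples at 99.7% confidence, in either direction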;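 also: slope of fluorescence ratio to pre-addition baseline per second over 15 to 24 s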); details: thallium flux BTC fluorescence, at 10 µM, actives lie on both sides
# Sequence of Alpha-2C adrenergic receptor (Homo sapiens) (P18825 whole entry, looked up): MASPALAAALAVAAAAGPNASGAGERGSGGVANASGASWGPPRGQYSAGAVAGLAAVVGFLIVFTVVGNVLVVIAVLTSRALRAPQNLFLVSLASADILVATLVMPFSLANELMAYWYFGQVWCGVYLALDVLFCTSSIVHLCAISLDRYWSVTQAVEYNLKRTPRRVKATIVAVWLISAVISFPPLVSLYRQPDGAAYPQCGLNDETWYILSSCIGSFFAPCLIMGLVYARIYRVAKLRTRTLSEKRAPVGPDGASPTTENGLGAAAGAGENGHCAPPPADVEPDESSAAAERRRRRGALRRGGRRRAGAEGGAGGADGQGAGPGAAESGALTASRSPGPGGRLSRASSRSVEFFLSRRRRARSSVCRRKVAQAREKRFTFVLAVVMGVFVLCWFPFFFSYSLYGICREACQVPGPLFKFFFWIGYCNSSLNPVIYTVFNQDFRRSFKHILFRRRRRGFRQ
# [7] = inhibitors of Sendai virus-induced IRF3 signaling, primary screen, TLR/RLR signaling modifier project, cell-based, Sendai virus stimulus, luciferase, 10K MLSCN set (AID 602276;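 active = inhibition at or above 50% at 10 µM; inactive = inhibition below 50%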;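 also: firefly luciferase from ISG56 promoter only with Renilla not read in this screen; 0% = Sendai virus plus DMSO and 100% = medium plus DMSO without virus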); details: HEK293 RL24 IRF3 luciferase reporter, at 10 µM, stronger effect = higher value
# [8] = inhibitors of poly I:C-induced TLR3 signaling, primary screen, cell-based, poly I:C stimulus, luciferase, 10K MLSCN set (AID 602277;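 active = inhibition of the reporter signal at or above 50%; inactive = inhibition below 50%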); details: HEK293-TLR3 RL24 IRF3 luciferase reporter, at 10 µM, stronger effect = higher value
Compound,cell count [1],inhibition [1],inhibition of aggregation [2],nuclei count [2],inhibition [3],nuclei count [3],fluorescence slope [4],NADPH fluorescence slope [5],slope [6],inhibition [7],inhibition [8]
CCC(Sc1nc(-c2ccccc2)c(C#N)c(=O)[nH]1)C(=O)Nc1cc(C)on1 (stereo not drawn),327,2.5% (inactive),-9.8% (inactive),115%,-74.9% (inactive),127%,-0.357 (inactive),-1.8e-05 (inactive),0.00594 (inactive),6.22% (inactive),7.77% (inactive)
O=C(CN1C(=O)c2ccccc2S1(=O)=O)NCc1ccccc1Cl,698,4.2% (inactive),8.6% (inactive),106%,-45.6% (inactive),108%,-0.599 (inactive),-1.3e-05 (inactive),0.0066 (inactive),9.36% (inactive),22.5% (inactive)
CC(=O)c1c(C)[nH]c(C(=O)Nc2c(C)n(C)n(-c3ccccc3)c2=O)c1C,418,2% (inactive),-7.3% (inactive),112%,-137% (inactive),111%,-0.493 (inactive),-2.7e-05 (inactive),0.00389 (inactive),17.1% (inactive),21.5% (inactive)
CCOC(=O)N1CCN(S(=O)(=O)c2cc(Cl)ccc2Cl)CC1,357,5.2% (inactive),29.4% (inactive),95.3%,-221% (inactive),106%,-0.62 (inactive),-2.7e-05 (inactive),0.00556 (inactive),14.8% (inactive),18.5% (inactive)
O=C(CCCc1cccs1)Nc1nc2c(s1)CCCC2,613,9.3% (inactive),-20.4% (inactive),102%,-164% (inactive),150%,-0.461 (inactive),-2.9e-05 (inactive),0.00629 (inactive),-29.3% (inactive),-48.8% (inactive)
CCCc1cc(-n2ccnc2)n2c(nc3ccccc32)c1C#N,571,8.7% (inactive),-11.1% (inactive),98.8%,30.6% (inactive),99.8%,-0.51 (inactive),1.6e-06 (inactive),0.00652 (inactive),16.6% (inactive),47.3% (inactive)
CCOC(=O)C1=C(N)OC2=C(C(=O)CC(C)(C)C2)C1c1ccco1 (stereo not drawn),382,1% (inactive),-38.9% (inactive),104%,-61.3% (inactive),110%,-0.566 (inactive),5.5e-05 (inactive),0.00621 (inactive),-0.305% (inactive),-16.2% (inactive)
CN1CCCC(OC(=O)c2ccc3c(c2)OCCO3)C1 (stereo not drawn),214,-1.4% (inactive),23.1% (inactive),102%,-1% (inactive),70.3%,-0.418 (inactive),-6.9e-05 (inactive),0.00576 (inactive),-0.0614% (inactive),-12.6% (inactive)
CCc1nnc(NC(=O)c2ccc(S(=O)(=O)N(CC(C)C)CC(C)C)cc2)o1,415,-1.4% (inactive),2.2% (inactive),94.8%,12.8% (inactive),81.5%,-0.507 (inactive),-1.1e-05 (inactive),0.00793 (inactive),8.12% (inactive),15.2% (inactive)
CCOC(=O)c1oc2ccccc2c1CSc1nnnn1-c1ccc(C)cc1,371,-3.4% (inactive),8.2% (inactive),88.1%,-60.7% (inactive),106%,-0.613 (inactive),-2.5e-05 (inactive),0.00768 (inactive),-16.8% (inactive),1.2% (inactive)
CC(C)OC(=O)c1cc(=O)[nH]c2ccccc12,267,14% (inactive),5.3% (inactive),94%,-4.6% (inactive),92.6%,-0.556 (inactive),3e-05 (inactive),0.00572 (inactive),12.2% (inactive),9.33% (inactive)
COc1ccc2nc3oc(C(=O)NC4CCN(Cc5ccccc5)CC4)cc3cc2c1,237,-1.3% (inactive),-19% (inactive),107%,-9.9% (inactive),110%,-0.122 (active),-8.2e-06 (inactive),0.00404 (inactive),-32.2% (inactive),-53.8% (inactive)
COc1ccccc1N1CCN(C(=O)C(Cc2ccccc2)NC(=O)C2CCCCC2)CC1 (stereo not drawn),370,-0.9% (inactive),11.3% (inactive),65.4%,-114% (inactive),96.1%,-0.428 (inactive),-0.000112 (inactive),0.00516 (inactive),0.074% (inactive),17.7% (inactive)
CCn1cc(C2=NCC(C)O2)c2ccccc21 (stereo not drawn),487,5% (inactive),-14% (inactive),83.2%,-128% (inactive),102%,-0.595 (inactive),-9.7e-06 (inactive),0.00619 (inactive),12.7% (inactive),25.5% (inactive)
CCCn1c(C)cc(C(=O)COc2ncnc3sccc23)c1C,312,2.9% (inactive),11.2% (inactive),65.8%,-66.8% (inactive),115%,-0.556 (inactive),2.3e-05 (inactive),0.00512 (inactive),-64% (inactive),-108% (inactive)
Nn1c(Cc2ccccc2F)nnc1SCC(=O)N1CC(=O)Nc2ccccc21,324,20.7% (inactive),11.9% (inactive),107%,-11.5% (inactive),105%,-0.39 (inactive),6.9e-08 (inactive),0.00403 (inactive),11.5% (inactive),36.8% (inactive)
CCOC(=O)c1ccc(NC(=O)CSCc2ccco2)cc1,680,-1.5% (inactive),-9.1% (inactive),108%,-4.5% (inactive),97.2%,-0.471 (inactive),-2.1e-06 (inactive),0.0058 (inactive),1.64% (inactive),-14.9% (inactive)
CCCC(=O)N(c1ccc2oc(=O)sc2c1)S(=O)(=O)c1ccccc1,318,3.5% (inactive),-12.8% (inactive),104%,-45.1% (inactive),80%,-0.61 (inactive),-2.4e-05 (inactive),0.00625 (inactive),14.8% (inactive),17.5% (inactive)
Clc1cccc(-c2nnc(-c3ccccc3)o2)c1,610,-15.9% (inactive),-13.5% (inactive),110%,4.7% (inactive),124%,-0.391 (inactive),3.1e-05 (inactive),0.00595 (inactive),-18.1% (inactive),-47% (inactive)
CCOC(=O)C1=C(c2ccccc2)NC(=O)NC1c1ccc(N(C)C)cc1 (stereo not drawn),363,-0.5% (inactive),14.6% (inactive),86.7%,-131% (inactive),118%,-0.439 (inactive),-4.5e-05 (inactive),0.00395 (inactive),12.6% (inactive),29.3% (inactive)
CC1Cn2c(nnc2-c2ccc(F)cc2)S1 (stereo not drawn),741,-17.7% (inactive),-26.8% (inactive),119%,-40% (inactive),101%,-0.583 (inactive),-2.2e-05 (inactive),0.00604 (inactive),-1.17% (inactive),28.5% (inactive)
CCOC(=O)N1CCC(n2c(=S)[nH]c3cc(OC)c(OC)cc3c2=O)CC1,471,4.8% (inactive),-23.4% (inactive),108%,-6.8% (inactive),105%,-0.631 (inactive),4.7e-05 (inactive),0.00633 (inactive),14.4% (inactive),23.2% (inactive)
CC(=O)Nc1ccc(OCC(O)CN2CCN(c3cccc(Cl)c3)CC2)cc1 (stereo not drawn),469,7% (inactive),-19.8% (inactive),115%,-27.1% (inactive),115%,-0.481 (inactive),-4.2e-05 (inactive),0.00626 (inactive),3.23% (inactive),21.4% (inactive)
COC(=O)n1c(=S)oc2cc(Cl)ccc21,673,8.2% (inactive),-25.1% (inactive),106%,16.4% (inactive),93%,-0.638 (inactive),1.8e-05 (inactive),0.0107 (inactive),16.6% (inactive),31.1% (inactive)
CC(=O)Nc1ccc(N=Cc2nc(-c3ccc(C)cc3)oc2O)cc1,1080,-11.6% (inactive),-4% (inactive),119%,-287% (inactive),132%,-0.281 (inactive),1.5e-05 (inactive),0.00463 (inactive),1.5% (inactive),-2.56% (inactive)
O=C(CN1C(=O)c2ccccc2S1(=O)=O)NCc1ccccn1,643,0% (inactive),-6.2% (inactive),90.1%,5% (inactive),119%,-0.61 (inactive),4e-06 (inactive),0.00685 (inactive),13.6% (inactive),26.2% (inactive)
O=C(NCc1ccco1)c1cc2cc3ccc(Cl)cc3nc2o1,198,-4.9% (inactive),12.7% (inactive),105%,-23.3% (inactive),118%,-0.489 (inactive),-3.4e-05 (inactive),0.00854 (inactive),-5.73% (inactive),-43.3% (inactive)
COc1ccc(CC(=O)NCc2nnc(SCC(=O)Nc3nccs3)n2-c2ccccc2)cc1,640,5.8% (inactive),17.6% (inactive),98.3%,-36.8% (inactive),122%,-0.558 (inactive),-2.9e-05 (inactive),0.00708 (inactive),12% (inactive),33.9% (inactive)

# From PubChem BioAssay
